Screening data: PubChem, several laboratories
Compounds with a hit are over-represented: about 0.5% of the library has one in this group of screens.
E coli growth-1 = bacterial growth inhibition, counter-screen for AddAB inhibitors. E. coli V3065 growth, OD600 absorbance, 18 h. inhibition, % at 11.9 µM. 330,000 compounds, 0.27% hits. AID 449728;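 active means inhibition above the campaign's mean inhibition across all tested compounds plus 3 SD, cut at about 9.9% in these data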;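 further: uninfected addAB+ strain grown without phage in ampicillin broth; 0% = DMSO wells and 100% = ciprofloxacin 0.95 µg/ml wells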
Tat export inh = blocks Tat-dependent protein export in E. coli | E. coli MC4100 TorA-mCherry Tat export, fluorescence | inhibition, % at 10 µM | 340,000 compounds, 0.036% hits | AID 488895;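 active means mean replicate inhibition at least 50% and at least half of replicates individually reaching 50%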;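 further: exported cargo escapes ClpAP degradation while cytoplasmic cargo is degraded and loses fluorescence; 0% = median of neutral control wells and 100% = median of NaSCN control wells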
phage Ecoli inh = E. coli growth loss with phage present; inhibition, % at 11.9 µM; 360,000 compounds, 0.26% hits; growth absorbance; AID 651602; in the data active means inhibition above about 11%
AddAB inh = less growth of phage-infected E. coli with AddAB | E. coli expressing H. pylori AddAB, absorbance growth | inhibition, % at 11.9 µM | 330,000 compounds, 0.29% hits | AID 435030; in the data active means inhibition above about 12%;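 further: 0% = vehicle wells of infected cells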
E coli growth-2 = blocks Escherichia coli growth; OD600, 23 h; active compounds read low; OD600 absorbance (test concentration not listed); 330,000 compounds, 0.21% hits; AID 1053175;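 active means OD600 absorbance below the run mean of sample wells minus 3.6 SD, in any replicate, cut at about 0.56 in these data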
AddAB conf = confirmation screen: growth loss of phage-infected E. coli expressing H. pylori AddAB; shares compounds with AddAB inh; E. coli V3065 expressing H. pylori AddAB, T4 phage, OD; T4 phage with gene 2 nonsense mutations; inhibition, % at 11.9 µM; 880 compounds, 64% hits;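 active means mean inhibition above a set limit taken from the earlier primary screen, cut at about 13% in these data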;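 further: higher means less bacterial growth since AddAB block lets phage replicate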
RecBCD counter = AddAB counter-screen: growth loss of RecBCD+ E. coli infected with mutant T4 phage; shares compounds with AddAB inh; E. coli V66 + mutant T4 phage, OD growth; inhibition, % at 11.9 µM; 880 compounds, 73% hits;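 active means mean inhibition above the mean of solvent-only control wells plus 3 SD, cut at about 4% in these data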;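 further: optical density read after an 18 h incubation at 37 °C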
bact viab count = reduces bacterial viability, AddAB inhibitor counter-screen; shares compounds with AddAB inh; absorbance (AddAB counterscreen); inhibition, % at 11.9 µM; 880 compounds, 35% hits; in the data active means inhibition above about 25%
RecBCD conf = growth loss of phage-infected V66 E. coli, RecBCD confirmation screen; inhibition, % at 11.9 µM; shares compounds with phage Ecoli inh; 890 compounds, 45% hits; E. coli V66 + T4 2- phage, growth OD; AID 651982;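 active means mean inhibition over triplicates exceeding the hit threshold derived in the original primary screen, cut at about 11% in these data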
Ecoli viability = inhibits E. coli viability, flagging RecBCD hits as nonselective | shares compounds with phage Ecoli inh | absorbance (OD) growth | inhibition, % at 11.9 µM | 890 compounds, 29% hits | AID 651983; in the data active means inhibition above about 20%;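 further: E. coli strain V66 grown with compound alone and no phage infection; 0% = bacteria with DMSO vehicle only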
AddAB counter = growth loss of phage-infected AddAB E. coli, RecBCD counter-screen; inhibition, % at 11.9 µM; AID 651984; shares compounds with phage Ecoli inh; E. coli expressing H. pylori AddAB + T4 phage, OD growth; gene 2 mutant T4, recBCD-deleted host; 890 compounds, 45% hits;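 active means mean inhibition above the solvent-only control wells' mean plus 3 SD, cut at about 22% in these data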;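 further: higher means less bacterial growth from phage killing when AddAB is blocked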
The depositor's hits bear a star; . = not tested or not shown.

SMILES	E coli growth-1	Tat export inh	phage Ecoli inh	AddAB inh	E coli growth-2	AddAB conf	RecBCD counter	bact viab count	RecBCD conf	Ecoli viability	AddAB counter
COc1c(F)c(F)cc2c(=O)c(C(=O)O)cn(C3CC3)c12	98.0*	67.6*	94.9*	97.8*	0.05*	98.2*	98.8*	102.3*	98.5*	98.7*	98.3*
CCn1cc(C(=O)O)c(=O)c2cc(F)c(N3CCN(C(=S)Nc4ccc(OC)cc4)CC3)cc21	100.7*	72.1*	101.1*	99.7*	0.076*	98.9*	99.2*	99.2*	103.9*	104.2*	104.0*
CN1CC2C(c3ccc(Cl)nc3)C3(c4cccnc4)CC2(C3)C1c1ccccc1 (stereo not drawn)	.	.	.	.	0.637	.	.	.	.	.	.
O=C(O)CC1S/C(=N/N=C/c2ccccn2)NC1=O (stereo not drawn)	18.8*	-7.1	21.8*	21.8*	.	17.1*	18.3*	14.6	10.0	13.2	12.4
N#C/C(=C(/O)c1ccc([N+](=O)[O-])o1)c1nc2ccccc2[nH]1	13.5*	4.8	13.4*	19.2*	0.466*	95.8*	63.2*	97.8*	34.9*	64.0*	100.6*
Nc1ccc(S(=O)(=O)Nc2ccc(Cl)nn2)cc1	12.1*	-1.1	16.0*	19.5*	0.591	19.4*	11.1*	29.9*	11.6*	8.4	39.3*
CCCCN1CC(=O)N2C(c3ccc(Cl)cc3)C3C(=O)N(CC)C(=O)C3[C@]2(C)C1=O (stereo partly drawn)	.	.	.	.	0.674	.	.	.	.	.	.
O=C(CSc1nnc(-c2ccccc2)n1-c1ccc(Cl)cc1)NN=Cc1ccccc1C(=O)O	.	.	.	.	0.732	.	.	.	.	.	.
CCSc1ncc(C=NNc2ccc(F)cc2)n1C	.	.	.	.	0.777	.	.	.	.	.	.
O=C(O)CCC(=O)Nc1nnc(C(F)(F)F)s1	-1.3	1.2	2.2	1.2	0.769	.	.	.	.	.	.
O=C1CCC(=O)N(O)CCCCCNC(=O)CCC(=O)N(O)CCCCNC(=O)CCC(=O)N(O)CCCCCN1	27.8*	-5.4	21.5*	30.7*	0.668	25.8*	22.6*	13.2	15.9*	20.5*	20.9
C=CCNC(=S)N/N=C(\C)c1ccccn1	29.8*	-4.9	38.0*	31.0*	.	31.2*	28.7*	25.5*	27.2*	33.8*	32.0*
O=c1ccsn1Cc1ccccc1	8.7	22.4	14.4*	75.4*	0.0445*	101.7*	29.1*	25.6*	7.8	9.6	77.3*
CCC(=O)c1cn(CC(=O)Nc2ccc(OC)cc2)c2ccccc12	14.0*	-9.5	11.3*	13.2*	.	12.1	11.3*	8.8	2.5	5.5	5.0
CC(=NNC(=O)C1CCCC1)c1ccc(Cl)cc1	.	.	.	.	0.737	.	.	.	.	.	.
Cc1ccc(C(=O)NN=C(CC(C)C)c2ccccc2)cc1	.	.	.	.	0.655	.	.	.	.	.	.
CC(C)c1c(C(=O)NN=Cc2ccc(OCc3ccc(F)cc3)cc2)nnn1-c1nonc1N	.	.	.	.	0.675	.	.	.	.	.	.
CCCCCCC=Cc1ccc(OC)c(C2C3C=CCC(C)C3C(=O)N2Cc2ccccc2)c1 (stereo not drawn)	.	.	.	.	0.681	.	.	.	.	.	.
CCCC(=NNC(=O)c1ccco1)c1ccc(Cl)s1	.	.	.	.	0.695	.	.	.	.	.	.
Cc1ccc(C(C)C)c(OCc2ccc(C(=O)N/N=C/c3ccc(O)cc3O)cc2)c1	14.7*	-6.6	26.8*	12.9*	.	15.1*	17.7*	20.3	14.4*	16.9	23.6*
O=C(NN=Cc1cccnc1)c1ccc(NC(=O)c2ccc(Cl)cc2)cc1	.	.	.	.	0.626	.	.	.	.	.	.
CCOc1ccc(NC(=O)Cn2cc(C(=O)c3ccco3)c3ccccc32)cc1	13.5*	1.7	12.2*	12.7*	0.626	9.8	9.7*	11.7	7.0	10.6	4.6
COc1cc(C(=O)NCC(=O)NN=C(C)/C=C/c2ccccc2)cc(OC)c1OC	.	.	.	.	0.677	.	.	.	.	.	.
C=CC[n+]1c(/C=C2\C=Cc3cc(C)ccc3N2CC)ccc2ccccc21	21.8*	-8.5	11.7*	19.9*	0.534	65.7*	6.6*	24.4	3.3	2.5	36.3*
C[C@H]1c2cccc(O)c2C(=O)C2C(=O)C3(O)C(=O)C(C(N)=O)C(=O)[C@@H](N(C)C)[C@@H]3[C@@H](O)[C@@H]21 (stereo partly drawn)	100.1*	148.5*	97.8*	100.3*	.	100.5*	100.0*	100.8*	99.2*	99.9*	101.5*
SMILES	E coli growth-1	Tat export inh	phage Ecoli inh	AddAB inh	E coli growth-2	AddAB conf	RecBCD counter	bact viab count	RecBCD conf	Ecoli viability	AddAB counter
Oc1c(N=Nc2ccccn2)ccc2ccccc12	18.0*	2.1	18.0*	19.6*	0.754	21.3*	17.4*	18.1	11.8*	12.8	26.3*
N#C/C(=C\c1ccc([N+](=O)[O-])o1)c1nc2ccccc2[nH]1	16.6*	.	13.0*	93.5*	0.614	100.1*	16.0*	94.3*	11.4*	11.9	76.5*
COc1ccccc1NC(=O)NNC(=O)c1cc2ccccc2cc1O	11.9*	17.8	12.3*	15.0*	0.622	14.3*	13.8*	13.9	8.2	9.3	13.7
CN(C)c1ccc(C=NNc2ccc(-n3ccnc3)nn2)cc1	.	.	.	.	0.797	.	.	.	.	.	.
CCNC(=S)NN=Cc1c(Cl)cccc1Cl	.	.	.	.	0.743	.	.	.	.	.	.
O=C(NN=Cc1cccc(O)c1)c1cc(-c2ccccc2)nc2ccccc12	.	.	.	.	0.677	.	.	.	.	.	.
Cc1cc(C=Nn2c(COc3ccccc3)nc3ccccc3c2=O)c(O)c([N+](=O)[O-])c1	.	.	.	.	0.699	.	.	.	.	.	.
Cc1c(C(=O)NNC(=O)c2ccccc2O)oc2ccc(Br)cc12	19.3*	-1.5	12.7*	21.1*	0.715	17.4*	17.1*	15.4	8.0	9.9	10.5
O=C(CNC(=O)c1cccc(F)c1)NN=Cc1ccc([N+](=O)[O-])s1	.	.	.	.	0.646	.	.	.	.	.	.
Cc1cc2ncn(N=Cc3ccc([N+](=O)[O-])o3)c2cc1C	.	.	.	.	0.575	.	.	.	.	.	.
O=C(NCc1cccnc1)Nc1cccc(C(F)(F)F)c1	.	10.8	2.4	.	0.553	.	.	.	.	.	.
CC(C)OCC(O)CCc1n[nH]c(=S)n1-c1ccccc1 (stereo not drawn)	-0.3	-5.6	2.0	1.4	0.651	.	.	.	.	.	.
